Data reported in PubChem BioAssay (EPA / NIEHS).
Records with an inconclusive call do not appear. Calls of active or inactive are those of the source. The calls were made as follows: active = hit-call score of the fitted dose curve at least 0.9, where 1 is the maximum; inconclusive = response in the unintended direction; inactive = score below 0.9.

Columns and labels:
[1] = molecular target: Tyrosine-protein phosphatase non-receptor type 13 (Homo sapiens) (UniProt Q12923); assay: NVS_ENZ_hPTPN13: NovaScreen (NVS) Enzymatic Assay for human Protein Tyrosine Phosphatase Non-receptor Type 13 (PTPN13) (AID 2283205)
Procedure, shortened: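 Screened first at a single 25 uM in duplicate; compounds passing the threshold (e.g. 30% inhibition) were rerun in concentration series, top 50 uM. Recombinant enzyme, fluorescent substrate, mobility-shift separation, 0.5 h read. Data fitted as inhibition relative to DMSO.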

[2] = molecular target: human Raf-1 Proto-Oncogene, serine/threonine Kinase (RAF1), RAF1 (gene 5894) (UniProt P04049); assay: NVS_ENZ_hRAF1: NovaScreen (NVS) Enzymatic Assay for human Raf-1 Proto-Oncogene, serine/threonine Kinase (RAF1) (AID 2283216)
Procedure, shortened: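 Single-point screening at 25 uM (duplicate), followed by singleton concentration-response to 50 uM maximum for chemicals exceeding threshold. Enzyme activity from fluorescent substrate-product mobility-shift separation after 1 h, relative to DMSO.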

[3] = molecular target: human Sirtuin 2 (SIRT2), SIRT2 (gene 22933) (UniProt Q8IXJ6); assay: NVS_ENZ_hSIRT2: NovaScreen (NVS) Enzymatic Assay for human Sirtuin 2 (SIRT2) (AID 2283217)
Procedure, shortened: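 Single-point duplicate screen at 25 uM, then concentration-response (max 50 uM) for chemicals passing threshold. Enzyme activity of recombinant human SIRT2 measured after 1 hr by fluorescence with mobility-shift separation of product; DMSO baseline.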

[4] = molecular target: human Sirtuin 3 (SIRT3), SIRT3 (gene 23410) (UniProt Q9NTG7); assay: NVS_ENZ_hSIRT3: NovaScreen (NVS) Enzymatic Assay for human Sirtuin 3 (SIRT3) (AID 2283222)
Procedure, shortened: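 Cell-free enzyme assay with recombinant protein and fluorescent substrate, product separated by electrophoretic mobility shift; read 1 hour after dosing. Screened in duplicate at 25 uM, then singleton concentration-response up to 50 uM; loss of signal versus DMSO.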

[5] = molecular target: human Tropomyosin Receptor Kinase A (TRKA), NTRK1 (gene 4914) (UniProt P04629); assay: NVS_ENZ_hTrkA: NovaScreen (NVS) Enzymatic Assay for human Tropomyosin Receptor Kinase A (TRKA) (AID 2283224)
Procedure, shortened: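 Compounds were screened at 25 uM in duplicate, then concentration series to a 50 uM top for those meeting threshold (e.g. 30% inhibition). Enzyme was recombinant human TrkA, incubated 1 h. Product formation was quantified by fluorescence after mobility-shift separation.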

Sequence of human Tropomyosin Receptor Kinase A (TRKA), NTRK1 (gene 4914) (P04629 whole entry, looked up): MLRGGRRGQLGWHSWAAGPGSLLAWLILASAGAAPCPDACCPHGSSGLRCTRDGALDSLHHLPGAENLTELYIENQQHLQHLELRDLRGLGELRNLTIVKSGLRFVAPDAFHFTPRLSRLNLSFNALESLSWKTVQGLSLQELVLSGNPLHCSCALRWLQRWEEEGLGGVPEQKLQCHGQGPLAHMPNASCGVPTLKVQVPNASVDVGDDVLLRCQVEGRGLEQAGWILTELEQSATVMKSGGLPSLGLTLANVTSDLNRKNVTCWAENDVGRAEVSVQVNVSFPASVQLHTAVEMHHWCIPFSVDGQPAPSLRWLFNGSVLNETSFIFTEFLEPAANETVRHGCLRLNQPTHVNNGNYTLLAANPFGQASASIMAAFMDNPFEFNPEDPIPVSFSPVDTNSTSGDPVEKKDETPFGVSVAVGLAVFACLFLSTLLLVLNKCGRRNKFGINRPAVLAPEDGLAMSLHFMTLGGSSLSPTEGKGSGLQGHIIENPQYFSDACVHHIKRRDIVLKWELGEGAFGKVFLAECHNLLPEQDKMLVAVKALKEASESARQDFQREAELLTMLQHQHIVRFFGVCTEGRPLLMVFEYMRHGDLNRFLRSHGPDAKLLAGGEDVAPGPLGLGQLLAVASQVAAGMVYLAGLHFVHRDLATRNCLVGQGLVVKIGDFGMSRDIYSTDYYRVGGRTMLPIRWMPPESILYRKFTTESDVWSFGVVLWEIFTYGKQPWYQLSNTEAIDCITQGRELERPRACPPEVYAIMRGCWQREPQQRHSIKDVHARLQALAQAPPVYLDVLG
Sequence of Tyrosine-protein phosphatase non-receptor type 13 (Homo sapiens) (Q12923 whole entry, looked up): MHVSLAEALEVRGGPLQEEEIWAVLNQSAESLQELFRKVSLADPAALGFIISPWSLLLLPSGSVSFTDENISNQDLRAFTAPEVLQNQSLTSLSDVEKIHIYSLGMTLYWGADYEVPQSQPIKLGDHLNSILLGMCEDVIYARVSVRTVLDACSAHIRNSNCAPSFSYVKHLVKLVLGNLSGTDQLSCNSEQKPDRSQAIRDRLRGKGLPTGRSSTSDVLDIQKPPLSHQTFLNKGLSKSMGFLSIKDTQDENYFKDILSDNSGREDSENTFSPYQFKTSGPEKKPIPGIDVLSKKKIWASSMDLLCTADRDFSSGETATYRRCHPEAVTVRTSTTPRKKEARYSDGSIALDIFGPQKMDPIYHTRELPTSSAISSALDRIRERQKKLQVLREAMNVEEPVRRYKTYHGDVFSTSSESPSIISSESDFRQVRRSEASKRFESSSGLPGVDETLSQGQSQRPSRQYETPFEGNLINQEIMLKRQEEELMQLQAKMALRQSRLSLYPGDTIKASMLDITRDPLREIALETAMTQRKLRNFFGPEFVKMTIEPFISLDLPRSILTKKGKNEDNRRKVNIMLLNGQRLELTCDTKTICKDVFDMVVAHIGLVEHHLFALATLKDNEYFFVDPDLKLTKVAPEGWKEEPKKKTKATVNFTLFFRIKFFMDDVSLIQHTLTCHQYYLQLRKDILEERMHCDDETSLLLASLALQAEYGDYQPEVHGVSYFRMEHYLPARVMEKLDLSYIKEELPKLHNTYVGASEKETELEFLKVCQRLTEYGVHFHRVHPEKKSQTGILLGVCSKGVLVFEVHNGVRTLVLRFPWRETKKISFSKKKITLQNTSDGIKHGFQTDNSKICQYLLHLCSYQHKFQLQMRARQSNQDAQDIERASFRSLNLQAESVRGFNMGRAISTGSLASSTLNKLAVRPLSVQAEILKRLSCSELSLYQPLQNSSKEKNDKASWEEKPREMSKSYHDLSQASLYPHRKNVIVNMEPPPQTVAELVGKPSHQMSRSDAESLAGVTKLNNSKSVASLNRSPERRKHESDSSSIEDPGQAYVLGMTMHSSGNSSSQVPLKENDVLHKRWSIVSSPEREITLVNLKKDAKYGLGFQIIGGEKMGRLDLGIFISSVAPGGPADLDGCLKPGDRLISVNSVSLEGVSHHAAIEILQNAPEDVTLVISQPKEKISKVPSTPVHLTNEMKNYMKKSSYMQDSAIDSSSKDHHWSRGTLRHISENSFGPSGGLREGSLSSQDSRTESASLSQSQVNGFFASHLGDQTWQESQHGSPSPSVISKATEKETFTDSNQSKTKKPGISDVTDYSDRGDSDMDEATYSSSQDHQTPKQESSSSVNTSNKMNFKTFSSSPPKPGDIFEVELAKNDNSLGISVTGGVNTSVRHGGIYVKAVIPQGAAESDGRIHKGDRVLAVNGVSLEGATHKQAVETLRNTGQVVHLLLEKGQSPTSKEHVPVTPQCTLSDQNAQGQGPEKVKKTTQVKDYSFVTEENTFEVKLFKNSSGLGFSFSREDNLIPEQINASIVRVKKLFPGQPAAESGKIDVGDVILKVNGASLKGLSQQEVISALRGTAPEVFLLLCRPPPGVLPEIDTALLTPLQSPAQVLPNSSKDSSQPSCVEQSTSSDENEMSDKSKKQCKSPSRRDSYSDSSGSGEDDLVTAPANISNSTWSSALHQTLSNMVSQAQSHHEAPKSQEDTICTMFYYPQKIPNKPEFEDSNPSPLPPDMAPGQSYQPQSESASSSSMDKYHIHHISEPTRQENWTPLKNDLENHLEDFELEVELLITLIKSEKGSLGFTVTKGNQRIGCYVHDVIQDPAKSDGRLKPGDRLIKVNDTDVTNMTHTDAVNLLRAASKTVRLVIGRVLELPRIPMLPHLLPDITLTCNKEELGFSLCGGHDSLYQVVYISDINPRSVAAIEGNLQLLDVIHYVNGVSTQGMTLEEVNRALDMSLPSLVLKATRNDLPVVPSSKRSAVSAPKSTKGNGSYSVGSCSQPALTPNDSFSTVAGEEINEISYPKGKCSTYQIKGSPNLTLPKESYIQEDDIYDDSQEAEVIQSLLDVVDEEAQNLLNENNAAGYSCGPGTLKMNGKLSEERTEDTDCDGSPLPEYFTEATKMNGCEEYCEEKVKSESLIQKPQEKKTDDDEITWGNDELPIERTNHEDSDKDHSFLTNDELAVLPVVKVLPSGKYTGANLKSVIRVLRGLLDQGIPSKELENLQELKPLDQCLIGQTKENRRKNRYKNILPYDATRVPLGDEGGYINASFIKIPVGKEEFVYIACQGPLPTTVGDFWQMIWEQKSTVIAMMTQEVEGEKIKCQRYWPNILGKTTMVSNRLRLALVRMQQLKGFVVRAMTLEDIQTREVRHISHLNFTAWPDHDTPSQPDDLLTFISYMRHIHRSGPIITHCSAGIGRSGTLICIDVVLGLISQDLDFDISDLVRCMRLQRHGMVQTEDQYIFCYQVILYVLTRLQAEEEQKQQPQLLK
Sequence of human Raf-1 Proto-Oncogene, serine/threonine Kinase (RAF1), RAF1 (gene 5894) (P04049 whole entry, looked up): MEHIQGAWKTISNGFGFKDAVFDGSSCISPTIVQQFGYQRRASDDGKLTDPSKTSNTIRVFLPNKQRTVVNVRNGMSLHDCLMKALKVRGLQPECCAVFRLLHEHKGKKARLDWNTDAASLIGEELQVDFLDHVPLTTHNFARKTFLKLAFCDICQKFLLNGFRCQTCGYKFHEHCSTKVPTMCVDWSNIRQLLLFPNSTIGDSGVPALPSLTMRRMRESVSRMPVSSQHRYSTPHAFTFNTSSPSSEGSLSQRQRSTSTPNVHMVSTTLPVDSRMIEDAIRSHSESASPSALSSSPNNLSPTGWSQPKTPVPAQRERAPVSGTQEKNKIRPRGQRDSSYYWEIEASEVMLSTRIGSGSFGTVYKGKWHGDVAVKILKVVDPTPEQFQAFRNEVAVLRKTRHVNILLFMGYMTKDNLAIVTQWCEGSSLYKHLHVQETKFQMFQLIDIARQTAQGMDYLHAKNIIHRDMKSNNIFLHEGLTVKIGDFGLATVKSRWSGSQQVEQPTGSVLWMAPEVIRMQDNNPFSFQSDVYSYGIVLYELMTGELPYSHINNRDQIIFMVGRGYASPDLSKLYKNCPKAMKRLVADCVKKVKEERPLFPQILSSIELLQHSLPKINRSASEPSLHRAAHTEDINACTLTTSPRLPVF
Sequence of human Sirtuin 2 (SIRT2), SIRT2 (gene 22933) (Q8IXJ6 whole entry, looked up): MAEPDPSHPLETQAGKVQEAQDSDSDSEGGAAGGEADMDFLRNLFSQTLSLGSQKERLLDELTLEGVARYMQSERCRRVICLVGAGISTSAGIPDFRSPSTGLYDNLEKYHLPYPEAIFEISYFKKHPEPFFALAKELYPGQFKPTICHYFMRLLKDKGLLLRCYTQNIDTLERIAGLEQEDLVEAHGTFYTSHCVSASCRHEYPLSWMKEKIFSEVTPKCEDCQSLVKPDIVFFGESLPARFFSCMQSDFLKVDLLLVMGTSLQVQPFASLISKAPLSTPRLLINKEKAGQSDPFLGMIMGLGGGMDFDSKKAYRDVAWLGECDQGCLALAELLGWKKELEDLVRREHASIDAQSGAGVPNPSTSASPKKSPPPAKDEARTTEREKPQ
Sequence of human Sirtuin 3 (SIRT3), SIRT3 (gene 23410) (Q9NTG7 whole entry, looked up): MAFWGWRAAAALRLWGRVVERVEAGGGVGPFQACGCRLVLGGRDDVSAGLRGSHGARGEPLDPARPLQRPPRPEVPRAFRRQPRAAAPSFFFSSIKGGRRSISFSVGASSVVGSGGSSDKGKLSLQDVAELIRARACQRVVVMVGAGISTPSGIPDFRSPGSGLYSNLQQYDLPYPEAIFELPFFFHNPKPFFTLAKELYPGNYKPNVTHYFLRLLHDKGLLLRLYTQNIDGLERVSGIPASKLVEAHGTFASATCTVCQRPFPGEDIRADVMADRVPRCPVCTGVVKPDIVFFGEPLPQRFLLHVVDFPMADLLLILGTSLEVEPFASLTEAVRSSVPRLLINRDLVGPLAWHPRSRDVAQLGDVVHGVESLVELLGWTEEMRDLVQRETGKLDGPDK

Which outcome [1] does the source give for c1ccc(OP(Oc2ccccc2)Oc2ccccc2)cc1 here?
Its outcome is “inactive”.

Which outcome [1] does the source give for CC(C)(C)OOC(C)(C)C here?
Its outcome is “inactive”.

What about the outcome [2] of the same compound?
The outcome was “inactive”.

How did the outcome [3] turn out when CSC(C)(C)C=NO was run?
The outcome was “inactive”.

What about the outcome [4] of the same compound?
Its outcome is “inactive”.

With ClC1=C(Cl)C2(Cl)C3C(Cl)C(Cl)CC3C1(Cl)C2(Cl)Cl (configuration not stated) as the compound, how does the outcome [5] read?
The outcome was “inactive”.

How did the outcome [5] turn out when O=[N+]([O-])c1ccccc1 was run?
The outcome was “inactive”.
